{"source": "ChEMBL document CHEMBL1961873", "about": "“Compounds: GSK PKIS; Assays: Nanosyn kinase panel” (2012);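 further: each figure is a mean percent inhibition of GSK3A activity, from a screen of the GSK published kinase inhibitor set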", "data": [{"biological_target": "Glycogen synthase kinase-3 alpha (Homo sapiens) (UniProt P49840)", "sequence (P49840 2-483 limits assumed)": "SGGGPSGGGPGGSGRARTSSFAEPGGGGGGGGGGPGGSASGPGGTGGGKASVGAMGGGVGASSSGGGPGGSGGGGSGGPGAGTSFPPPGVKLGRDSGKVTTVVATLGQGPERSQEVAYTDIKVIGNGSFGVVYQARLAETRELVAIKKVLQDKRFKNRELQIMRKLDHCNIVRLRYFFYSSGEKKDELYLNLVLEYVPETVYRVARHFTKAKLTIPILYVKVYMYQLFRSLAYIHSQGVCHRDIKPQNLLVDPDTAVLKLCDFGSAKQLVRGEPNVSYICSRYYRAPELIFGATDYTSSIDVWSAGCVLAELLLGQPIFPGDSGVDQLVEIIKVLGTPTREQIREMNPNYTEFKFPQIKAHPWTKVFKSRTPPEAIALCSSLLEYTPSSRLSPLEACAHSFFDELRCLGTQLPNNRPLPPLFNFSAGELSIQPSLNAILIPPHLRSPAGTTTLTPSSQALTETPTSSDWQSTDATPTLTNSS", "conditions": "at 1 µM", "units": {"inhibition": "%"}, "values": [{"molecule": "NC(=O)c1cc(-c2ccc(F)cc2)cc(-c2ccncc2)c1N", "inhibition": 1.03}, {"molecule": "O=C(NCC1CC1)c1ccc(-c2cccc(C(=O)NC3CC3)c2)cc1", "inhibition": 3.17}, {"molecule": "COc1ccc2ncn(-c3cc(O[C@H](C)c4ccccc4Cl)c(C(N)=O)s3)c2c1", "inhibition": 1.7}, {"molecule": "O=C1Nc2ccc(I)cc2C1=Cc1cc(Br)c(O)c(Br)c1", "inhibition": 5.19}, {"molecule": "Fc1ccc(-c2ncn(CCCN3CCOCC3)c2-c2ccncc2)cc1", "inhibition": 4.21}, {"molecule": "COc1ccc2cc(-c3c(-c4ccncc4)nc(-c4ccc([S+](C)[O-])cc4C)n3C)ccc2c1", "note": "(configuration not stated)", "inhibition": 15.4}, {"molecule": "COC(=O)Nc1nc2ccc(Sc3ccc(NC(=O)Nc4cc(C(F)(F)F)ccc4F)cc3)cc2[nH]1", "inhibition": 0.68}, {"molecule": "CN(C)CCCNc1nccc(-c2c(-c3ccc(F)cc3)nn3cc(C(F)(F)F)ccc23)n1", "inhibition": 7.76}, {"molecule": "CCS(=O)(=O)c1ccc(OC)c(Nc2ncc(-c3ccccc3Cl)o2)c1", "inhibition": 1.64}, {"molecule": "Fc1ccc(-c2c(-c3ccncc3)nc3n2CCS3)cc1", "inhibition": 1.28}, {"molecule": "CCN(CC)Cc1ccc(Nc2nccc(-c3cnn4ncccc34)n2)cc1", "inhibition": 65.8}, {"molecule": "COc1cc2ncn(-c3cc(OCCc4ccccc4)c(C(N)=O)s3)c2cc1OC", "inhibition": 3.18}, {"molecule": "Cc1ccc(NC(=O)c2ccoc2)cc1-c1ccc(C(=O)NCC2CC2)cc1", "inhibition": 0.83}, {"molecule": "NS(=O)(=O)c1ccc(N/N=C2\\C(=O)Nc3ccc(C(=O)NCCCn4ccnc4)cc32)cc1", "inhibition": 76}, {"molecule": "NCc1ccc(-n2c(-c3nonc3N)nc3cnccc32)cc1", "inhibition": 67}, {"molecule": "COc1cccc(-n2cnc3c(N/N=C/c4ccncc4)ncnc32)c1", "inhibition": 34.7}, {"molecule": "C[C@@H](Oc1cc(-n2cnc3ccc(OC4CCN(C)CC4)cc32)sc1C(N)=O)c1ccccc1Cl", "inhibition": -0.34}]}]}
